ERK AVP inh – vasopressin-driven ERK pathway inhibition; hit rate 0.99% among 72,000; HEK293-V1b, vasopressin-stimulated pERK AlphaScreen; Potency, µM (top dose mostly 57.5 µM), without a hit: at the highest dose activity, negative = inhibition, usual class: inhibitors; also: potency is read from the fitted curve at half-maximal effect; % is scaled to controls: 0 for no effect and ±100 for the full control effect; nearly all actives have a fitted effect of over 55% in size
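HEK293 cells stably expressing V1b receptor, seeded overnight in 1% FBS, were treated with compounds for 30 min at 37C, then stimulated 5 min with 25 nM vasopressin; phospho-ERK read by AlphaScreen SureFire after lysis.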
TSHR agonist – agonists of human thyroid stimulating hormone receptor | AID 926 | P16473 | HEK293-CNG-TSHR cells (CNG channel as cAMP sensor), membrane potential dye, cAMP | Potency, µM (highest dose often 57.1 µM), inactives show at the top dose activation, actives largely listed as activators | hit rate 0.48% among 73,000; active = well fitted activation curve with a large enough effect in the main read-out, with a control signal flat, not every such curve was filed as active; inconclusive = small, poorly fitted or top-dose-only effect, or a change in a side signal; inactive = no such curve, though single readings can be large or run the other way; % of control where 0% means no effect;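 also: the control signal comes from parental cells without the receptor; potency is read from the fitted curve at half-maximal effect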
Target sequence (P16473 whole entry, looked up): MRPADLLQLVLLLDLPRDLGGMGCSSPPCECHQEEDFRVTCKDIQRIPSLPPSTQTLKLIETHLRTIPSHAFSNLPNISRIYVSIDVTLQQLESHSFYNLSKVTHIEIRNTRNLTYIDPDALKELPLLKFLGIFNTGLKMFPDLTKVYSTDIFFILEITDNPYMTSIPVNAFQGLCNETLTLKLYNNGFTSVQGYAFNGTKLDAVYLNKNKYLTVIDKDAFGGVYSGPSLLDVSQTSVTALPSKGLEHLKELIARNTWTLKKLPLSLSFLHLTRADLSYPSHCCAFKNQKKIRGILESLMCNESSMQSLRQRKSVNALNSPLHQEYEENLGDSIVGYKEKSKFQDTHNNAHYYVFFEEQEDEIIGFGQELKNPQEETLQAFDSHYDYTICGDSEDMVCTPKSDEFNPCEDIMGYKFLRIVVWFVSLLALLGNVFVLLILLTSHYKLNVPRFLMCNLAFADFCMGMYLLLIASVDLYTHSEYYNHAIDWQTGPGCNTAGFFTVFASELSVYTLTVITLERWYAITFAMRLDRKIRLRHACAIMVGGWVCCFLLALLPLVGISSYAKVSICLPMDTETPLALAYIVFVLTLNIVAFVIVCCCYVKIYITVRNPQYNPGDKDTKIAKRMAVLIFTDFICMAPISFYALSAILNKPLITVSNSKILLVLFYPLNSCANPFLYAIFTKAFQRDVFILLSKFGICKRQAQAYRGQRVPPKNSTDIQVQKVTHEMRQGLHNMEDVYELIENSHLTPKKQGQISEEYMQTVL
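cAMP rise detected as CNG-channel membrane depolarization by fluorescent dye (emission 590 nm), 30 min after compound, following 60 min dye loading containing 100 uM RO 20-1724 at room temperature. Cells: TSHR/CNG HEK 293, with parental CNG HEK 293 as control.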
HBB splicing – hemoglobin beta splicing modulation; HBB splicing reporter cell assay, activation; EGFP reporter with mutant IVS2-654 intron; response scale: normalised to 500 nM splice-correcting PNA; Potency, µM (top dose mostly 46.1 µM), inactives show top-dose activation, hits mostly activators; hit rate 0.06% among 65,000; AID 925; also: potency is read from the fitted curve at half-maximal effect; 0% is about no effect
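Compounds were applied for 2 days to HeLa EGFP-654 cells, 500/well in Optimem with 2% FCS. The reporter's EGFP is disrupted by mis-splicing of beta-globin intron IVS2-654. Readout: summed well GFP fluorescence from 488 nm laser scanning; reference was 500 nM antisense […] 654 PNA.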
Ub-GFP proteasome – inhibits proteasome, raising ubiquitin-GFP reporter fluorescence; Ubiquitin-GFP reporter cells, proteasome inhibition, GFP fluorescence; response scale: untreated = 0%, 10 µM MG-132 = 100%; Potency, µM (highest dose often 45.9 µM), for inactives: top-dose activation (GFP accumulation), most hits filed as activators; 67,000 tested, under 10 active; active = well fitted activation curve with a large enough effect, not every such curve was filed as active; inconclusive = small, poorly fitted or top-dose-only effect, or another doubt; inactive = no such curve, though single readings can be large or run the other way; also: potency is read from the fitted curve at half-maximal effect
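Proteasome blockade was scored as a rise in GFP-expressing U2OS cells carrying a ubiquitin(G76V)-GFP construct, imaged after 4 hr compound treatment at 37 °C across a 46 uM–2.9 nM series.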
Epigenetic mod – epigenetic modulators derepressing GFP locus in mouse cells. mouse C127i GFP locus derepression, cytometry, 30 h. Potency, µM (titrated, usually from 46.1 µM), for the others: at the highest dose GFP derepression (activation). AID 597. hit rate 0.09% among 68,000; also: % of control where 0% means no effect
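Murine C127i mammary cells carrying a silenced, stably integrated CMV-driven GFP reporter were treated with compound for 30 hours at 37 C. After PBS washes, GFP-positive cells were counted by laser-scanning microplate cytometry.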
HEK293 cAMP cs – parental HEK293 cAMP activation (counter-screen) | parental HEK293 CNG cAMP sensor, membrane potential fluorescence | Potency, µM (titrated, usually from 57.1 µM), inactives show at the highest dose activation, most hits filed as activators | hit rate 2.5% among 73,000 | AID 938; also: potency is read from the fitted curve at half-maximal effect; % of control where 0% means no effect; nearly all actives have a fitted effect of over 55% in size
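Parental HEK 293 cells stably expressing a modified CNG channel (no TSHR) report cAMP rise as membrane depolarization. Membrane potential dye with 100 uM RO 20-1724 was loaded for 60 min at room temperature, then compound added for 30 min; fluorescence read at 590 nm.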
* = called active by the depositor; ? = inconclusive; . = no result given; [ ] = dose if it differs, or a comment. The list is not random: actives were taken first. Their share in the collection is about 3.8%. Unless noted, calls follow the shape of the dose curve; as a rule, active = well fitted curve in the direction sought with a large enough effect; inconclusive = small, poorly fitted or top-dose-only effect, or another doubt; inactive = no such curve, though single readings can be large; an effect the other way counts as inactive or inconclusive.

SMILES	ERK AVP inh	TSHR agonist	HBB splicing	Ub-GFP proteasome	Epigenetic mod	HEK293 cAMP cs
OC[C@@H]1O[C@@H](n2cnc3c(NC4CCCC4)ncnc32)[C@@H](O)[C@H]1O	-30%	?	1%	-5%	0%	?
O=C(CCN1CCN(c2ccccc2F)CC1)Nc1ccccc1F	-4%	18%	0%[57.5 µM]	1%	0%	29%
c1ccc(-n2nnc3ccccc32)nc1	7%	9%[11.4 µM]	-1%[1.84 µM]	4%	0%	3%
COc1ccc(Cn2c(C)nc3c(c2=O)c2nc4ccccc4nc2n3Cc2ccco2)cc1	-12%	?	1%[0.369 µM]	.	23%	?
CCOC(=O)c1cnc(-n2nc(C)cc2C)nc1Nc1ccc(N(C)C)cc1	?	-14%	6%	-10%	14%	-8%
Cc1nc2cnc(N3CCN(C)CC3)nc2n(-c2ccccc2)c1=O	11%	-6%	1%	2%	5%[9.22 µM]	16%
CN(Cc1ccccc1)c1nc2c(c(=O)[nH]c(=O)n2C)n1Cc1ccccc1Cl	16µM*	0%	0%[0.369 µM]	.	-2%	22%
Cc1cccc(C)c1NC(=O)CSc1nnc(-c2ccoc2C)n1C	0%	0%	.	5%	-2%	10%
COc1ccc(C)cc1NC(=O)CN1CCN(c2ccccc2F)CC1	-20%	?	-1%	-2%	2%	16µM*
CC(=O)N1CCN(c2ccccc2NC(=O)c2cc(Br)ccc2Cl)CC1	-19%	?	-2%	2%	0%	32µM*
Cc1cccc(-c2noc(-c3ccccc3C(=O)NCC3CCCO3)n2)c1 (stereo not given)	-11%	?	2%[1.84 µM]	7%	3%	?
O=c1oc2c(CN3CCCCC3)c(O)ccc2cc1-c1nc2ccccc2[nH]1	-11%	.	3%[0.369 µM]	.	0%	-4%
CC(C)(C)NC(=O)c1ccccc1-c1nc(-c2ccccc2Cl)no1	25%	?	1%[1.84 µM]	-4%	0%	16µM*
CCN(CC)S(=O)(=O)c1cc(C(=O)OCC(=O)c2ccc3c(c2)NC(=O)CO3)ccc1F	32µM*	?	0%[57.5 µM]	-5%	-1%	?
CC1=C(/C=C/C(C)=C/C=C/C(C)=C/C=O)C(C)(C)CCC1	7%	21%	0%	.	.	28%
COc1ccccc1NC(=O)CSc1nnc(Cc2cccn2C)n1CCc1ccccc1	?	?	-6%	-11%	2%	20µM*
CC(=O)Nc1ccc(SCC(=O)c2cc(C)n(Cc3cccs3)c2C)cc1	4%	?	0%[57.5 µM]	-2%	-1%	?
Cc1sc2ncnc(N3CCCCC3C)c2c1C (stereo not given)	-14%	?	1%	-3%	-3%	25µM*
CCOc1ccc(-c2nnc(SCc3nnc(-c4ccccc4)o3)n2-c2ccccc2F)cc1	-23%	?	-1%	-4%	-4%	13µM*
CCCCC(CC)CNC(=O)c1ccc2c(c1)OCO2 (stereo not given)	0%	?	-2%[0.0738 µM]	5%[9.17 µM]	-2%	4µM*
CC(C)(C)NC(=O)NC(=O)COc1ccccn1	-3%	?	0%[57.5 µM]	-2%	1%	10µM*
CCOC(=O)c1cc2sccc2n1CC(=O)N1CCc2ccccc21	0%	?	.	1%	2%	16µM*
Cn1cc(C(=O)NC2CCCCCC2)c(=O)c2cc(S(=O)(=O)N3CCCC3)ccc21	-17%	?	-3%	-13%	0%	?
COc1ccc2[nH]cc(CCNc3ncncc3-c3ccccc3C)c2c1	?	?	1%	6%	2%[9.22 µM]	?
O=C(NCC(=O)N(Cc1ccc(F)cc1)C(C(=O)NC1CCCC1)c1ccco1)c1ccco1 (stereo not given)	-12%	?	0%[57.5 µM]	-5%	8%	16µM*
SMILES	ERK AVP inh	TSHR agonist	HBB splicing	Ub-GFP proteasome	Epigenetic mod	HEK293 cAMP cs
O=C(CN(c1ccc(F)cc1)S(=O)(=O)c1ccccc1)NCc1ccco1	-26%	.	.	2%	-2%	5%
CCOc1ccccc1CN(CCc1ccc2c(c1)OCO2)Cc1ccccn1	0%	?	1%	-7%	5%	16µM*
COc1cc([C@@H]2c3cc4c(cc3[C@@H](O[C@@H]3O[C@H]5CO[C@@H](C)O[C@@H]5[C@@H](O)[C@H]3O)[C@@H]3COC(=O)[C@@H]23)OCO4)cc(OC)c1O	20%	2%	.	4%	0%	-3%
O=C1C2=C(Nc3ccccc3SC2c2ccco2)c2ccccc21 (stereo not given)	?	2µM*	-3%	-5%	-5%	-23%
NS(=O)(=O)c1nc(S(=O)(=O)O)c2[nH]cnc2n1	-6%[11.5 µM]	-2%[11.4 µM]	1%[9.22 µM]	-4%[9.17 µM]	-3%[9.22 µM]	-1%[11.4 µM]
COc1ccc(NC(=O)c2cc(-c3ccc(O)cc3)on2)cc1OC	-11%	4%	0%	19%	9%	6%
CCOc1ccc(-c2nnc3sc(COc4ccc(C)cc4)nn23)cc1	-1%	?	8%[0.369 µM]	1%	4%	20µM*
N#Cc1ccc(CN2CC[C@@]3(CCCN(C(=O)c4ccco4)C3)C2)cc1	-12%	?	1%	7%	2%[9.22 µM]	?
c1cncc(-c2ccc3ncnc(NCCN4CCOCC4)c3c2)c1	-26%	2%	2%	6%	1%[9.22 µM]	-5%
CCOC(=O)C1=C(C)Nc2ncnn2C1c1ccc2c(c1)OCO2 (stereo not given)	-2%	3.2µM*	0%	7%	2%	24%
CCCn1c(-c2ccc(F)cc2)nc2c(NCCCCN(C)C)nc(C)nc21	-7%	?	-1%	-13%	.	?
COc1ccc2[nH]c(=O)c(CN(C(C)=O)c3cccc(C)c3)cc2c1	-8%	0%	.	2%	0%	7%
O=C(NCCc1ccc2c(c1)OCO2)C1CCN(S(=O)(=O)c2ccc(Cl)cc2)CC1	19%	?	-6%	-2%	-1%	13µM*
CN(C)CCn1c(C(=O)Nc2ccccc2)cc2ccccc21	9%	?	0%	-4%	6%	2µM*
O=C1CC(c2ccccc2O)Oc2ccc(O)cc21 (stereo not given)	6%	.	.	.	.	.
COc1cccc(Cn2c(=O)cnc3cnc(N(C)C)nc32)c1	-1%	?	1%	-2%	5%[9.22 µM]	?
CCCCCCCC/C=C\CCCCCCCC(N)=O	10%	-1%	.	0%	-1%	-1%
CCOC(=O)C(C(=O)OCC)c1cc(Br)c2noc3c2c1C(=O)c1ccccc1-3	25µM*	-17%	2%[57.5 µM]	-2%	2%	-20%
Cc1[nH]c(C)c(CN(C)C)c1CN(C)C	42%[11.5 µM]	5%[11.4 µM]	0%[9.22 µM]	-7%[9.17 µM]	9%[9.22 µM]	0%[11.4 µM]
CCC(=O)N[C@@H]1Cc2ccccc2[C@@H](c2ccccc2)C1	?	?	.	-1%	1%	20µM*
COC(=O)c1[nH]c2ccc(C)cc2c1NC(=O)CN1CCN(c2ccc(F)cc2)CC1	-18%	-3%	5%[1.84 µM]	7%	9%	-1%
